This is part of a sample that, as a whole, favours compounds with a hit. Of some 83,000 tested, about 20% had one in any assay.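 Cells were grown in 96-well plates and exposed to the test compound at a single concentration for 48 hours; results are reported as percent growth, with values below 10 considered active.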 A number with no mark means an inactive call. The source made the active and inactive calls.
Tests used:
Experiment in all cases: NCI-60 one-dose screen, 48 h (100 = growth as untreated, 0 = no growth, -100 = all killed)
Settings in all cases: 10 µM
[1] = system: SR leukemia
[2] = system: RPMI-8226 leukemia
[3] = system: OVCAR-8 ovarian
[4] = system: OVCAR-5 ovarian
[5] = system: SK-OV-3 ovarian
[6] = system: OVCAR-3 ovarian
[7] = system: HS 578T breast
[8] = system: NCI/ADR-RES ovarian
[9] = system: T-47D breast
[10] = system: BT-549 breast
[11] = system: MDA-MB-435 melanoma
[12] = system: SW-620 colon
[13] = system: MCF7 breast
[14] = system: HCT-116 colon
[15] = system: HCC-2998 colon
[16] = system: KM12 colon
[17] = system: OVCAR-4 ovarian
[18] = system: IGROV1 ovarian

Row | Structure (SMILES) | growth [1] | growth [2] | growth [3] | growth [4] [%] | growth [5] | growth [6] | growth [7] | growth [8] | growth [9] | growth [10] | growth [11] | growth [12] | growth [13] | growth [14] | growth [15] | growth [16] | growth [17] | growth [18]
1 | Nc1c(C(=O)Nc2ccccc2F)sc2nc3c(cc12)C(=O)CCC3 | 36.7% | 52% | 58.6% | 71.1 | 13.6% | 16.8% | 37.2% | -4.39% (active) | 40.2% | 59.8% | -25.9% (active) | 30% | 22.9% | 32% | 43.8% | 24.6% | – | –
2 | CN(C)CCCN1c2ccccc2Sc2ccc(C(F)(F)F)cc21 | -42.3% (active) | 22.5% | 44.4% | – | 20.2% | 8.18% (active) | 27% | 10.4% | 5.93% (active) | 25.7% | -39.3% (active) | 9.61% (active) | -39.7% (active) | 1.99% (active) | -65.9% (active) | 0.137% (active) | 44.4% | 17%
3 | COc1nc2c(c(=O)[nH]1)C(c1ccc(Oc3ccnc4cc(Cl)ccc34)c(OC)c1)C=C(c1cc(OC)c(OC)c(OC)c1)N2 (configuration not stated) | 74.1% | 94.5% | 97.4% | 92.6 | 99.5% | 108% | – | 101% | 89.8% | 91.7% | 111% | 102% | 102% | 94% | 97.6% | 104% | 106% | –
4 | COc1ccc(-n2nnc3c(sc4ccccc43)c2=O)cc1 | 51.1% | 72% | 29.1% | – | -15.6% (active) | 24% | 21.4% | 52.9% | 35.5% | 102% | 69% | 83.9% | 80.4% | 5.85% (active) | 74.9% | 70.2% | -46.9% (active) | -0.829% (active)
5 | CCOC(=S)Sc1ccc([N+](=O)[O-])cc1[N+](=O)[O-] | 18.3% | 11.9% | 93.3% | – | 97.1% | 62.2% | – | 102% | 83.6% | 24.1% | 61.7% | 35.4% | 65.5% | – | 101% | 22.5% | 113% | 99.2%
6 | Cc1ccc(C(=O)O)c(N)c1C | 98.4% | 98.7% | 100% | – | 93.5% | 104% | 106% | 106% | 94.5% | 94.3% | 105% | 104% | 92.6% | 92% | 106% | 95% | 99.3% | 91%
7 | CCCCNC(=O)Oc1ccc(/C(=C(\C)c2ccc(OC)cc2)c2ccc(OCCN3CCCCC3)cc2)cc1 | -22.9% (active) | 29% | – | 74.9 | 66.7% | 73.6% | 48.5% | 68.2% | 32.4% | 52% | 59.8% | 40.5% | 24.2% | 29.4% | 72.8% | 45.4% | 64.8% | 64.7%
8 | O=c1oc2c3ccc4cnccc4c3[nH]c2c2ccccc12 | -51.3% (active) | -21.8% (active) | 24.3% | – | 89.1% | 38.2% | 68.1% | 71.5% | -8.53% (active) | 32.7% | -69.8% (active) | 3.35% (active) | -12.3% (active) | -14.5% (active) | – | 28.2% | 25.2% | 21.2%
9 | O=S(=O)(NCCO)c1ccc(OCCOc2ccc(S(=O)(=O)NCCO)cc2)cc1 | 104% | 98% | 98.7% | – | 96.1% | 111% | 104% | 97.8% | 84.5% | 95.7% | 104% | 101% | 96% | 102% | 9.56% (active) | 104% | 107% | 99.9%
10 | C=CCNC(=S)NN | 54.6% | 74.2% | 71.2% | – | 98.4% | 96.5% | 89.5% | 82.7% | 50.5% | 99.2% | 95.4% | 85.5% | 8.89% (active) | 6.82% (active) | 107% | 98.6% | 96.8% | 45.3%
11 | CCN(CC)CC(O)CNc1ccnc2cc(Cl)c(Cl)cc12 (configuration not stated) | 28.4% | 90.3% | 84.3% | – | 106% | 92.5% | 103% | 87.1% | 93.1% | 88.9% | 96.8% | 97.3% | 79.5% | 64.2% | 102% | 94.2% | 85.9% | 91.1%
12 | CS(=O)(=O)Nc1ccc([N+](=O)[O-])cc1Oc1ccccc1 | 87% | 83.2% | 92.1% | – | 97.3% | 95.4% | 98.2% | 96.8% | 84% | 109% | 101% | 104% | 102% | 100% | 93% | 94.5% | 97% | 106%
13 | C[C@@H]1C(=O)N(C[C@H](Cc2ccccc2)NC(=O)OCc2ccccc2)[C@]1(Cc1ccccc1)C(=O)OCc1ccccc1 | 35.2% | 30.1% | 40.7% | – | 54.8% | 61.3% | – | 27% | 7.82% (active) | 62.9% | 52% | 52.6% | 35% | 32.3% | 71% | 26.6% | 22.1% | –
14 | C/C(=N/NC(=O)c1sc(=S)n(C)c1N)c1cc2cc(Cl)ccc2o1 | 98.7% | 87.3% | 14.3% | – | 102% | 110% | 5.99% (active) | 104% | 80.4% | 113% | 95.7% | 44.3% | 82.7% | 103% | – | 88.2% | 117% | 51.6%
15 | FC(F)(F)c1ccc(-c2cnc(Cl)nc2NCc2cc(C(F)(F)F)cc(C(F)(F)F)c2)cc1 | 26.2% | – | 15.6% | 35.2 | 43.4% | 3.89% (active) | 26.8% | 12.5% | 10.5% | 26.2% | 14.3% | 17.5% | 4.38% (active) | 4.49% (active) | – | – | 19.5% | 45.5%
16 | CCc1ccc(Nc2cc(C)nc3nc(C)nn23)cc1 | -20.9% (active) | -35.2% (active) | -69.2% (active) | – | 38.3% | -92.2% (active) | 50.8% | -29.5% (active) | -68.3% (active) | 40.7% | -97.2% (active) | -68.9% (active) | -92% (active) | – | -69.8% (active) | 3.49% (active) | -13.1% (active) | 32.8%
17 | O=C(/C=C/c1ccc(Cl)cc1)c1ccc(Br)cc1 | 71.4% | 28.1% | 103% | – | 100% | 100% | 124% | 101% | 79.7% | 102% | 99.1% | 102% | 26.3% | 75.5% | 95% | 93.8% | 92.5% | 88.2%
18 | Cc1cc(C(C)(C)CC(C)(C)C)ccc1OCCOCC[N+](C)(C)Cc1ccccc1 | -62.5% (active) | -20% (active) | 18.7% | – | 11% | 12.9% | -9.66% (active) | 103% | 7.06% (active) | -99% (active) | -87% (active) | -80.6% (active) | -90.7% (active) | -97.4% (active) | -60.6% (active) | -92.5% (active) | 2.92% (active) | -76.8% (active)
19 | COC(=O)[C@]12CC[C@@H](C)[C@H](C)[C@@H]1C1=CC[C@@H]3[C@@]4(C)CC(=O)[C@H](O)[C@@](C)(CO)[C@@H]4C(=O)C[C@@]3(C)[C@]1(C)CC2 | -51.3% (active) | -32.2% (active) | -8.97% (active) | – | 3.85% (active) | -27.3% (active) | -1.78% (active) | -24.3% (active) | -15.8% (active) | -31.4% (active) | 11.4% | 1.83% (active) | -13.4% (active) | -43.1% (active) | -61.1% (active) | -37.3% (active) | 13.8% | -27.7% (active)
